RXFP1 ag: qHTS Assay for Agonists of the Relaxin Receptor RXFP1 | Relaxin receptor 1 (Homo sapiens), Q9HBX9 | 0.3% of 370,000 active | HEK293T-RXFP1 cAMP TR-FRET, 30 min; response scale: percent of porcine relaxin response, buffer zero | Potency, µM (titrated, usually from 57.5 µM), actives largely listed as activators; active = well fitted activation curve with a large enough effect; inconclusive = small, poorly fitted or top-dose-only effect; note: nearly all actives have a fitted effect of over 60% in size
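HEK293T cells stably expressing RXFP1 were pretreated with the PDE4 inhibitor Ro 20174, exposed to compounds for 30 min at 37C, lysed, and cAMP was read by TR-FRET. Data normalized to buffer (basal) and 29 nM porcine relaxin (100%).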
pAkt inh: HTS Assay for Inhibitors of Akt Phophorylation: Primary Screen | Neuro2A IGF-stimulated pAkt S473 HTRF, 20 min; active compounds read low | activity change, % for hits at 50 µM | 0.32% of 360,000 active; in the data active = activity change below about -80%; inconclusive = mostly about -51% to -80%
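Neuro2A cells (4,500/well, DMEM with 0.5% FBS) were treated with compound at a single 50 µM final concentration, stimulated with 6 nM IGF for 20 min at 37 °C, and lysed. Phospho-Akt Ser473 was read by HTRF as 665/615 ratio ×10^4.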
gsp ag: qHTS for Agonist of gsp, the Etiologic Mutation Responsible for Fibrous Dysplasia/McCune-Albright Syndrome: qHTS. gsp mutant cells, cAMP HTRF, 30 min. Potency, µM (doses to about 76.9 µM), actives largely listed as activators. 0.13% of 340,000 active; active = well fitted activation curve with a large enough effect; inconclusive = small, poorly fitted or top-dose-only effect, or another doubt; inactive = no such curve, though single readings can be large or run the other way; cell line not stated here;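 note: phosphodiesterase inhibitor Ro 20-1724 added with compounds to block cAMP breakdown; nearly all actives have a fitted effect of over 60% in size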
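Cells stably selected in G418 were plated at 2000/well, grown 16-24 hr, then given compounds in DMSO with the PDE inhibitor […] (300 uM solution added) for 30 min at 37C; cAMP was read by HTRF.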
RXFP1 antagonist: qHTS Assay for Antagonists of the Relaxin Receptor RXFP1; Relaxin receptor 1 (Homo sapiens), Q9HBX9; HEK293-RXFP1, relaxin-stimulated cAMP HTRF, 30 min; active compounds read low; activity change, negative = inhibition, % at 57.5 µM; 0.59% of 350,000 active; AID 1259400, 2018;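 active = activity change of -60% or lower, but not beyond a set lower limit; inconclusive = change between -60% and -40%, or beyond the set limit; inactive = change above -40%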
gsp antag: qHTS for Antagonists of gsp, the Etiologic Mutation Responsible for Fibrous Dysplasia/McCune-Albright Syndrome: qHTS. gsp-mutant cells, cAMP HTRF, 30 min. Potency, µM (highest dose often 76.9 µM), actives largely listed as inhibitors. 0.4% of 340,000 active. AID 624288, 2012; calls by dose curve; cell line not stated here;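 note: intracellular cAMP measured with PDE inhibitor Ro 20-1724 present during compound exposure; nearly all actives have a fitted effect of over 65% in size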
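HTRF cAMP read-out (cAMP-d2 plus anti-cAMP antibody-K in lysis buffer, 30 min RT). Before lysis, cells are exposed to compounds with […] for 30 min at 37C in DPBS containing Ca/Mg, BSA and Tween 20.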
Of the large screens only hits and unclear results are named; the others gave an inactive call. The list is not random: actives were taken first. Their share in the collection is about 1.2%.

Cc1ccc(S(=O)(=O)NN=Cc2ccco2)cc1	none (no result: RXFP1 ag, gsp antag)
Cc1cccc(-n2ncc(C#N)c2N)c1	none
CC(C)c1ccc(NC(=O)C(Cc2ccccc2)n2cccc2)cc1 (stereo unspecified)	RXFP1 antagonist -71 (no result: pAkt inh, gsp ag, gsp antag)
COc1ccccc1NC(=O)c1ccccc1NC(=O)c1ccccc1	none (no result: pAkt inh, gsp ag, gsp antag)
Cn1ccc2cc(-c3ccc4ncnc(NCc5cccc(F)c5)c4c3)ccc21	none (no result: pAkt inh, gsp ag, RXFP1 antagonist, gsp antag)
O=C(N/N=C\c1ccncc1)c1ccccc1O	none
NNC(=O)CSc1nc(-c2ccccc2)nc2c1CCCC2	RXFP1 antagonist -69
NNC(=S)Nc1cccc(-c2n[nH]c(=S)o2)c1	RXFP1 ag inconclusive, gsp ag 10µM
COC(=O)c1cc(S(=O)(=O)N2CCOCC2)ccc1Sc1ccccc1N	pAkt inh -99%
COc1cccc(N2CCN(C(=O)Cn3ncc4c3-c3ccccc3OC4)CC2)c1	none (no result: pAkt inh, gsp ag, RXFP1 antagonist, gsp antag)
COc1cccc(N2CCN(C(=O)c3cccn3-c3nnc(N4CCCC4)s3)CC2)c1	none (no result: pAkt inh, gsp ag, gsp antag)
CN(Cc1cccc(F)c1)CC(O)COCc1ccccc1Cl (stereo unspecified)	gsp antag 11µM
O=c1[nH]c2sc3c(c2c2nncn12)CCCC3	gsp antag 35µM (no result: pAkt inh)
Cc1[nH]c2ccccc2c1C(=O)CN1CCCCC1CCO (stereo unspecified)	pAkt inh -109%

Screening results (PubChem BioAssay)
